NPC1 promoter act: activators of NPC1 promoter; Huh7 NPC1 promoter luciferase reporter, 24 h; Potency, µM (titrated, usually from 9.22 µM), inactives show at the highest dose activation, usual class: activators; hit rate 2.4% among 320,000; further: % of control where 0% means no effect; nearly all actives have a fitted effect of over 60% in size
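Cells: Huh7 expressing luciferase under the NPC1 promoter, 1500/well. Seeded 2 h, compound added, incubated 24 h at 37 °C. Luciferase reagent, 10 min ambient, then luminescence.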
FLuc counter: counter-screen for miR-21 project: firefly luciferase inhibitors or activators | hit rate 6.9% among 360,000 | purified FLuc, Km substrates, luminescence inhibition | P08659 | AID 588342 | Potency, µM (top dose mostly 57.5 µM), without a hit: at the top dose activity change, negative = inhibition, actives largely listed as inhibitors;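 further: plate controls were vehicle for no effect and reference inhibitor for full effect; nearly all actives have a fitted effect of over 55% in size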
Target sequence (P08659 whole entry, looked up): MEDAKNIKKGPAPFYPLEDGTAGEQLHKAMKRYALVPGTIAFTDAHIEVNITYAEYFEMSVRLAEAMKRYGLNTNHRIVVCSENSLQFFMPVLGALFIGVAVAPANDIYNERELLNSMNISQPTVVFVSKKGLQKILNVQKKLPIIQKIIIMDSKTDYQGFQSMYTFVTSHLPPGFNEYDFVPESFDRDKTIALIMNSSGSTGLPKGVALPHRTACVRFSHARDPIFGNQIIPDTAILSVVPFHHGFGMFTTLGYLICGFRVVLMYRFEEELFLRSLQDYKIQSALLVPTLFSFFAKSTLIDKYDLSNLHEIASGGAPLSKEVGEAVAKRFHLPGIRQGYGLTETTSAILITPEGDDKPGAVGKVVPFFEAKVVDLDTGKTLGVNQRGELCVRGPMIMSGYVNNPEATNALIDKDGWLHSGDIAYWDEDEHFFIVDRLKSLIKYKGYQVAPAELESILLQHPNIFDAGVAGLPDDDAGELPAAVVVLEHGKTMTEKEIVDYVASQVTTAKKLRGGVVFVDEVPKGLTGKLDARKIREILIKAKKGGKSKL
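Biochemical qHTS of compounds, final roughly 60 µM downward over six points, against 10 nM purified firefly luciferase using Km concentrations of substrates (10 uM D-luciferin, 10 uM ATP) in Tris acetate pH 7.5 buffer; luminescence output.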
Rab9 promoter act: activates the Rab9 promoter | Huh7 Rab9 promoter-luciferase reporter, luminescence, 24 h | Potency, µM (titrated, usually from 9.22 µM), for the others: top-dose activation, negative = inhibition, hits mostly activators | hit rate 2.8% among 320,000; further: % of control where 0% means no effect; nearly all actives have a fitted effect of over 60% in size
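Promoter activation is measured as luciferase luminescence in Huh7 cells stably transfected with a Rab9 promoter–luciferase construct, following 24 h compound exposure at 37 °C and 10 min reagent incubation at ambient temperature.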
ELG1 genotoxic: genotoxicity induction in ELG1-luciferase HEK293T cells; HEK293T ELG1-luciferase reporter, luminescence, 16 h; Potency, µM (titrated, usually from 46 µM), for the others: top-dose activity change, positive = activation, hits mostly activators; hit rate 1.3% among 330,000; further: % of control where 0% means no effect; nearly all actives have a fitted effect of over 60% in size
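Step 1: seed 2,000 HEK293T ELG1-luciferase cells per well. Step 2: add compound or DMSO, incubate 16 hr at 37 °C. Step 3: ONE-Glo, 30 min at room temperature, read luminescence.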
ELG1 DNA repair: inhibitors of ELG1-dependent DNA repair in HEK293T cells. HEK293T ELG1-luciferase reporter, luminescence, 16 h; DNA damage induced by 5-fluorouridine. Potency, µM (titrated, usually from 46.1 µM), for the others: top-dose activity change, negative = inhibition, most hits filed as inhibitors. hit rate 2.3% among 330,000. AID 504467; further: on the % scale 0 is the no-effect control and ±100 the full control effect; nearly all actives have a fitted effect of over 55% in size
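Step one: seed 2,000 cells per well. Step two: pin-transfer compound or DMSO alongside 5-fluorouridine. Step three: incubate 16 hr, 37 °C, 5% CO2. Step four: add ONE-Glo, wait 30 min, read luminescence.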
SMN2 splice enh: enhancers of SMN2 splice variant expression. Potency, µM (titrated, usually from 46.1 µM), without a hit: at the top dose activity change, positive = activation, most hits filed as activators. hit rate 2.8% among 210,000. HEK293 SMN2-luciferase splicing reporter, luminescence, 30-36 h; further: % of control where 0% means no effect; nearly all actives have a fitted effect of over 55% in size
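HEK293 cells carry an SMN2 […]–luciferase reporter in which exon 7 inclusion puts luciferase in frame. Cells were plated 10-12 h before compound addition, then incubated 30-36 h at 37C. ONE-Glo luminescence was read; sodium butyrate at 4.5 mM final served as control.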
Starred values were filed as active, the others as inactive; ? = inconclusive; nt = no result given; [ ] = another dose, or the depositor's remark. An excerpt weighted towards active compounds, which were near 9.3% of everything screened. The call rests on the fitted dose curve; in most records, active means well fitted curve in the direction sought with a large enough effect; inconclusive means small, poorly fitted or top-dose-only effect, or another doubt; inactive means no such curve, though single readings can be large; an effect the other way counts as inactive or inconclusive. Potency means the concentration at half of the fitted maximal effect.

SMILES	NPC1 promoter act	FLuc counter	Rab9 promoter act	ELG1 genotoxic	ELG1 DNA repair	SMN2 splice enh
O=C(O)c1ccc(N=NN2CCCCC2)cc1	?	11µM*	1.3µM*	?	?	26%
CC(C)n1nnnc1SCC(=O)N1N=C(c2cccs2)CC1c1cccs1 (configuration not stated)	29%	24µM*	?	16%	?	nt
COc1ccc2c(c1)CCc1c(C(=O)NCc3cccnc3)noc1-2	26%	?	15%	21µM*	?	-1%
c1ccc(CN2OCC3Cn4c(nc5ccccc54)C32)cc1 (configuration not stated)	-3%	-1%	-5%	3%	?	nt
CN(CC1COc2ccccc2O1)C(=O)Cn1cc(C(F)(F)F)ccc1=O (configuration not stated)	nt	nt	nt	2%	0%	nt
C=CCOC(=O)c1ccc(N2CCN(c3ccccc3)CC2)nc1	23%	17µM*	21%	4%	?	nt
COc1cccc(NC(=O)c2cc3ccccc3o/c2=N\O)c1	0.79µM*	0.54µM*	0.71µM*	0.41µM*	?	nt
COc1ccc2nc(NC(=O)CSc3nnc(C)n3N)sc2c1	1.6µM*	3µM*	0.5µM*	7.3µM*	?	nt
CCCCCn1c(=O)[nH]c2cc(C(=O)N3CCN(c4ccc(C(C)=O)cc4)CC3)ccc2c1=O	-25%	-5%	-26%	-15%	5.8µM*	nt
Cc1nnc2sc(SCc3ccccc3)nn2c1=O	1%	0%	-6%	3%	?	7%
CCOc1ccccc1C(=O)Nc1cc(-c2nc3cccnc3s2)ccc1C	nt	9.5µM*	nt	nt	nt	nt
COc1ccc(NS(=O)(=O)c2cc(NC(=O)c3ccncc3)ccc2N2CCOCC2)cc1	-1%	3%	0%	3%	-5%	7.9µM*
Nc1ccc(C(=O)Oc2ccc([N+](=O)[O-])cc2)c(O)c1	-2%	15µM*	2%	-1%	9%	nt
Oc1ccc(N=Nc2ccccc2-c2nn[nH]n2)c(O)c1	-2%	?	-2%	0%	1%	nt
CCn1cc(C(=O)NCC(C)C)c(=O)c2cc(F)c(N3CCN(C(=O)c4ccco4)CC3)cc21	-3%	-1%	-6%	-9%	-1%	nt
O=C(Cc1c(F)cccc1Cl)N1CCOCC1	-1%	2%	-3%	1%	1%	-4%
O=C1c2ccccc2NC(c2ccccc2O)N1c1ccc(F)cc1 (configuration not stated)	4µM*	-14%	4µM*	?	?	nt
Clc1ccc(-c2nc3ccccn3c2CN2CCOCC2)cc1	1%	-13%	-7%	6%	-8%	7%
CCOC(=O)c1cccc(NC(=O)c2cnc3ccccc3n2)c1	?	17µM*	2µM*	24%	12%	nt
CN(CC(=O)Nc1ccc(N2CCOCC2)cc1)Cc1c(O)ccc2ccccc12	3%	-14%	-2%	1%	-3%	-3%
O=C(CN1C(=O)NC2(CCCCC2)C1=O)N1CCN(S(=O)(=O)c2ccc(F)cc2)CC1	-3%	1%	2%	0%	-6%	nt
CC(C)OC(=O)c1c(NC(=O)C2c3ccccc3Oc3ccccc32)sc2c1CCCC2	nt	-1%	nt	nt	nt	-7%
N/C(=N\OC(=O)c1ccccc1)c1cccnc1	19%	5.4µM*	30%	?	?	nt
COc1ccc(CCNC(=O)CCn2c(=O)c3cccn3c3ccc(F)cc32)c(OC)c1OC	-8%	0%	-1%	-5%	?	nt
CC(=O)O/N=C/c1c(N2CCOCC2)n(C)c2ccccc12	-9%	14%	-5%	-10%	?	-62%
COc1ccc(-c2nnc(NC(=O)c3ccco3)s2)cc1	3.5µM*	1.5µM*	0.79µM*	?	?	nt
CC(=O)Nc1ccccc1C(=O)C(=O)Nc1cccc(C(=O)NC2CC2)c1	?	-11%	2.8µM*	13%	?	0%[1.84 µM]
COc1ccc(NC(=O)c2cc(=O)c3cc(C)cc(C)c3o2)cc1	nt	0%	nt	nt	nt	-3%
N/C(=N\OC(=O)c1ccc(Cl)cc1[N+](=O)[O-])c1cccnc1	25%	24µM*	?	?	?	nt

Screening data: PubChem BioAssay, National Center for Advancing Translational Sciences (NCATS)
